According to PubChem BioAssay AID1851 (National Center for Advancing Translational Sciences (NCATS), 2009):
Values joined by “and” are separate entries in the source; they are usually repeats but may differ in a detail not shown here. Equal entries are not always repeated. The campaign covered roughly 16,000 compounds. About 4,000 (25%) were called active. Roughly 26% stayed inconclusive and do not appear here. Calls follow the shape of the dose curve; as a rule, active = well fitted curve in the direction sought with a large enough effect; inconclusive = small, poorly fitted or top-dose-only effect, or effect the other way; inactive = no such curve, though single readings can be large or run the other way. A selection follows. Some compounds were tested as several samples or in several runs, with calls that do not always agree.

target: Cytochrome P450 2C9 (Homo sapiens) (UniProt P11712); test: Cytochrome panel assay with activity outcomes; details: recombinant CYP, pro-luciferin dealkylation, luminescence, p450-cyp2c9; series mostly up to 57.1 µM; activity, negative = inhibition: at the top concentration
Sequence (P11712 whole entry, looked up): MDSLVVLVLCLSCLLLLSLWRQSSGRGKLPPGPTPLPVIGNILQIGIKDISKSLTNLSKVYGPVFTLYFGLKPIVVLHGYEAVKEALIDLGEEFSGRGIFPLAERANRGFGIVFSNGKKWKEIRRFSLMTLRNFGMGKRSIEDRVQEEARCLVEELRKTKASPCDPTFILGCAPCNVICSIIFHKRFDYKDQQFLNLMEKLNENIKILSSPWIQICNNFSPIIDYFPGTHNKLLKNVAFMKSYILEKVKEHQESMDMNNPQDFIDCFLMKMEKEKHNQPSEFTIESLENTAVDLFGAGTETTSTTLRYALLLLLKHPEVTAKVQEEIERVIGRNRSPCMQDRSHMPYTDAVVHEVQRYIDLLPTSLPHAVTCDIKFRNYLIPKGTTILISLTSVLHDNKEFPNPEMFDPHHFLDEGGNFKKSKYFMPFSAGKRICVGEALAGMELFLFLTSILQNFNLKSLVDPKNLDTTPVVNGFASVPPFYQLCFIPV
% is scaled to controls: 0 for no effect and ±100 for the full control effect.

| SMILES | activity, negative = inhibition | AC50 |
| --- | --- | --- |
| C=C1CC[C@H](O)C/C1=C/C=C1\CCC[C@]2(C)[C@H]1CC[C@H]2[C@@H](C)CCCC(C)C | 1.21% [at 25.6 µM] (inactive) | – |
| CC[C@@H]1[C@@H]2C[C@H]3[C@H]4N(C)c5ccccc5[C@@]45C[C@@H]([C@@H]2[C@@H]5O)N3[C@H]1O | -8.54% [at 25.6 µM] (inactive) | – |
| C[C@]12CC[C@@H]3[C@H](CCC4=CC(=O)CC[C@]43C)[C@]1(O)CC[C@@]2(O)C(=O)CO | -5.6% [at 11.4 µM] (inactive) | – |
| C[C@@]12CC[C@H]3[C@@H](CCC4=C(O)C(=O)CC[C@]43C)[C@H]1CCC2=O | 8.16% (inactive) | – |
| C[C@@]12CC(=O)[C@H]3[C@@H](CCC4=CC(=O)CC[C@]43C)[C@H]1CCC2=O | 13% [at 25.6 µM] (inactive) | – |
| O=C(Oc1ccccc1)N1CCC[C@@]2(CCN(C(c3ccccc3)c3ccccc3)C2)C1 | -10.2% (inactive) | – |
| S=C(Nc1ccc(Cl)cc1)NC1CC2CCCC(C1)N2C1CCCC1 (stereo not given) | inactive | – |
| NNC(=O)c1ccc(O)cc1 | 10.6% (inactive) | – |
| Ic1cncc(OC[C@@H]2CCN2)c1 | – | 31600 nM (active) |
| Nc1ccc(CCN2CCN(c3cccc(C(F)(F)F)c3)CC2)cc1 | -7.19% (inactive) | – |
| CCc1cc2c(nc1CC)CCN(CC/C(C)=N/OC)C2 | 7.8% [at 11.4 µM] (inactive) | – |
| N[C@H](Cc1c[nH]c2ccccc12)P(=O)(O)O | 5.69% [at 11.4 µM] (inactive) | – |
| NP(N)(=O)NC(=O)c1ccc(F)cc1 | inactive | – |
| COCCCNC(=S)NC1CC2CCCC(C1)N2Cc1cccs1 (stereo not given) | 25% (inactive) | – |
| O=C(O)CN1CCN(CC(=O)O)CC(=O)[O][Hg][O]C(=O)C1 | – | 1260 nM (active) |
| C[C@@]12CC[C@@H]3[C@H](CCC4=CC(=O)CC[C@]43C)[C@@H]1CC[C@@H]2C(=O)Cn1cnc2c(=S)nc[nH]c21 | -11.6% [at 11.4 µM] (inactive) | – |
| C[C@H]1CC[C@@]2(NC1)O[C@@H]1C[C@H]3[C@@H]4CC[C@@H]5C[C@@H](O)CC[C@@]5(C)[C@@H]4CC[C@]3(C)[C@@H]1[C@@H]2C | -6.95% [at 25.6 µM] (inactive) | – |
| O=C(O)c1cc[c]([Hg][S]c2ncnc3nc[nH]c23)cc1 | – | 1260 nM (active) |
| C[N+]1([O-])[C@@H]2CC[C@H]1CC(OC(=O)[C@@H](CO)c1ccccc1)C2 (stereo not given in full) | 21.1% [at 25.6 µM] (inactive) | – |
| CC[C@H]1CN2CCc3cc(OC)c(OC)cc3[C@H]2C[C@@H]1C[C@H]1NCCc2c1[nH]c1ccc(O)cc21 | 5.99% [at 11.4 µM] (inactive) | – |
| Cc1cc(C)nc(NC2=NCCS2)n1 | -12.5% (inactive) | – |
| CCOC(=O)c1cncn1[C@H](C)c1ccccc1 | 3.2% (inactive) | – |
| Nc1nc(N)c(N=Nc2ccc([As](=O)(O)O)cc2)c(=O)[nH]1 | 3.51% [at 11.4 µM] (inactive) | – |

| SMILES | activity, negative = inhibition | AC50 |
| --- | --- | --- |
| c1ccc([C@H]2CNCc3ccccc32)cc1 | 21.5% (inactive) | – |
| C[C@@H](Cc1ccc(OCC(=O)O)cc1)NC[C@H](O)c1cccc(Cl)c1 | – | inactive and 6.31 µM (active) |
| C[C@@H]1CC[C@@H]2N(C1)C[C@H]1[C@@](O)([C@H](O)C[C@]3(O)[C@H]4CC[C@H]5[C@]6(O)O[C@]4(C[C@]13O)[C@@]5(C)CC[C@@H]6O)[C@@]2(C)O | -2.76% [at 11.4 µM] (inactive) | – |
| Clc1ccc([C@@H](OCCN2CCCCC2)c2ccccc2)cc1 | -7.32% [at 25.6 µM] (inactive) | – |
| CCCCC/C=C\C/C=C\C/C=C\C/C=C\CCCC(=O)Nc1ccc(O)cc1 | – | 5010 nM (active) |
| CCS(=O)(=O)Nc1cccc(C(=C2CCCCC2)c2cnc[nH]2)c1 | – | 631 nM (active) |
| CC(C)N(CC[C@@](C(N)=O)(c1ccccc1)c1ccccn1)C(C)C | inactive | – |
| COc1cc2c(cc1OC)[C@@]13CCN4CC5=CCO[C@H](CC(=O)O)[C@@H]([C@H]1N2)[C@H]5C[C@H]43 | -2.18% [at 11.4 µM] (inactive) | – |
| COc1cc(CCN)ccc1O | 9.44% (inactive) | – |
| C=CCN1C(=O)c2ccccc2Sc2ccc(C(=O)N3CCC4(CC3)OCCO4)cc21 | – | 1260 nM (active) |
| O=C(O)/C=C(\CC(=O)O)C(=O)O | -16.9% [at 11.4 µM] (inactive) | – |
| C=C1[C@@H]2CC[C@H]3[C@@]4(C)C[C@@H](O[C@@H]5O[C@H](CO)[C@H](OS(=O)(=O)O)[C@@H](OS(=O)(=O)O)[C@@H]5OC(=O)CC(C)C)C[C@@H](C(=O)O)[C@H]4CC[C@@]3(C2)[C@H]1O | 7.32% [at 25.6 µM] (inactive) | – |
| NC[C@@H](Cc1ccccc1)P(=O)(O)O | 22.3% [at 11.4 µM] (inactive) | – |
| C[C@H]1C(=O)O[C@@H]2CCN3CC=C(COC(=O)[C@@](C)(O)[C@@]1(C)O)[C@H]23 | 24.7% [at 25.6 µM] (inactive) | – |
| O=C(Nc1ccccc1)N1CC[C@@]2(CCCN(C(=O)Oc3ccccc3)C2)C1 | -20.1% (inactive) | – |
| C=C(C)[C@H]1CC[C@]2(CO)CC[C@]3(C)[C@@H](CC[C@H]4[C@@]5(C)CC[C@@H](O)C(C)(C)[C@@H]5CC[C@@]43C)[C@H]12 | -0.565% [at 25.6 µM] (inactive) | – |
| C[N+]1(C)CCO[C@@](O)(c2ccc(-c3ccc([C@]4(O)C[N+](C)(C)CCO4)cc3)cc2)C1 | -5.58% (inactive) | – |
| C[C@@]12CC[C@@H]3[C@H](CCC4=CC(=O)CC[C@]43C)[C@@H]1CC[C@@H]2C(=O)COS(=O)(=O)c1ccc(Br)cc1 | -18.3% [at 11.4 µM] (inactive) | – |
| Nc1nc(N)c(Cn2ccnc2)c(=O)[nH]1 | -12.8% [at 11.4 µM] (inactive) | – |
| C[C@@H](Cc1cccc(C(F)(F)F)c1)NCCCc1ccccc1 | -1.99% (inactive) | – |
| Cc1cc[c]([Sb]2[O][C@H]([C@H](O)[C@H](O)C(=O)O)[C@@H](CO)[O]2)cc1 | 14% [at 11.4 µM] (inactive) | – |
| C[C@@]12CC[C@H]3[C@@H](CC[C@@H]4C[C@H]5S[C@H]5C[C@]43C)[C@H]1CC[C@H]2O | – | 5.01 nM (active) |
| N[C@@H](Cn1ccc(=O)n(Cc2ccc(C(=O)O)cc2)c1=O)C(=O)O | -13.2% (inactive) | – |

| SMILES | activity, negative = inhibition | AC50 |
| --- | --- | --- |
| CCN=C=NCCCN(C)C | -7.95% [at 11.4 µM] (inactive) | – |
| C[N+]1(C)CCc2cc3c(cc2[C@@H]1[C@@H]1OC(=O)c2c1ccc1c2OCO1)OCO3 | 17.7% (inactive) | – |
| COCOc1ccc(Br)cc1C(=O)/C=C\c1ccc2c(c1)OCO2 | – | 2000 nM (active) |
| C=CCO[C@@H](Cn1ccnc1)c1ccc(Cl)cc1Cl | – | 100 nM (active) |
| C[C@@]12CC[C@H]3[C@H](CC=C4C[C@@H](O)CC[C@@]43C)[C@@H]1CC[C@@H]2N(CCO)CCO | 7.98% [at 11.4 µM] (inactive) | – |
| C=CCn1c(O)c(C(C)=NCCCN2CCOCC2)c(=O)[nH]c1=O | -27.5% (inactive) | – |
| O=C(O)c1cc(N=Nc2ccc([As](=O)(O)O)cc2)ccc1O | 11.3% [at 11.4 µM] (inactive) | – |
| C[C@H]1CC[C@@]2(NC1)O[C@@H]1C[C@@H]3[C@@H]4CC=C5C[C@@H](O)CC[C@]5(C)[C@@H]4CC[C@]3(C)[C@H]1[C@@H]2C | -1.5% [at 11.4 µM] (inactive) | – |
| CCCc1cc2c(n1CCO)C(C)C1CN(C(=O)c3ccccc3)C(C)(C(=O)OC)C21 (stereo not given) | – | 12600 nM (active) |
| Oc1ccc2c3c1O[C@H]1c4[nH]c5c(c4C[C@@]4(O)[C@@H](C2)N(CC2CC2)CC[C@]314)C[C@]1(O)[C@H]2Cc3ccc(O)c4c3[C@@]1(CCN2CC1CC1)[C@@H]5O4 | -4.82% (inactive) | – |
| CN(CCc1ccc(Cl)c(Cl)c1)[C@H]1CCCC[C@H]1N1CCCC1 | -18.7% (inactive) | – |
| C=C[C@]12CN(C)[C@H]3C1[C@@]1(C(=O)Nc4ccccc41)[C@H]1C[C@H]2[C@H]3CO1 | -13.2% [at 25.6 µM] (inactive) | – |
| C=C(C)[C@H]1CN[C@H](C(=O)O)[C@@H]1CC(=O)O | 13.2% (inactive) | – |
| O=C(c1ccccc1F)c1cn(CC(=O)N2CCOCC2)c2ccccc12 | – | 11200 nM (active) |
| CCOC(=O)c1ncn2c1[C@H]1CCCN1C(=O)c1cc(OC)ccc1-2 | 15.1% (inactive) | – |
| Cc1cc(NC(=O)CCC(=O)N2CCC3(CC2)OCCO3)no1 | 14.5% (inactive) | – |
| N#CCCCC[N+]12CN3CN(CN(C3)C1)C2 | 6.4% [at 11.4 µM] (inactive) | – |
| Cc1c([C@@H](C)[C@H]2NC[C@H](C)C[C@@H]2O)ccc2c1C[C@@H]1[C@H]2CC=C2C[C@@H](O)CC[C@@]21C | 2.85% [at 11.4 µM] (inactive) | – |
| O=C(Nc1cccc(F)c1)N1CC2(CCN(C(=O)Oc3ccccc3)CC2)C1 | -10.4% (inactive) | – |
| CCC1(C)CC(=O)NC(=O)C1 | -12.8% [at 25.6 µM] (inactive) | – |
| NCCc1ccc(O)cc1 | 3.64% (inactive) | – |
| Clc1ccc(C2=CCC[C@H]3CC[C@@H]2N3)cn1 | inactive | – |
| CC(C)CN1CCCC2(CCN(C(=O)c3ccncc3)CC2)C1 | -28.7% (inactive) | – |

| SMILES | activity, negative = inhibition | AC50 |
| --- | --- | --- |
| CN1C(=O)c2ccccc2Sc2ccc(C(=O)N3CCC4(CC3)OCCO4)cc21 | – | 8910 nM (active) |
| CNC[C@H](O)c1ccc(O)c(OC)c1 | -14.4% [at 25.6 µM] (inactive) | – |
| O=C(c1cc2cc3ccc(Cl)cc3nc2o1)N1CCC2(CC1)OCCO2 | -14.2% (inactive) | – |
| c1ccc(N2CC[C@@]3(CCCNC3)C2)cc1 | -22.1% (inactive) | – |
| Cc1ccc(NC(=[OH+])c2cc3ccccc3cc2O)c(C)c1.Cc1ccc(NC(=[OH+])c2cc3ccccc3cc2O)c(C)c1.[Ni] | – | 3160 nM (active) |
| CN[C@H](Cc1ccccc1)c1cccc(OC)c1O | 9.59% [at 11.4 µM] (inactive) | – |
| c1cc(CN2CCCC3(CCNCC3)C2)ccn1 | -28.9% (inactive) | – |
| CCC(CC)C(=O)NC1CCSC1=O (stereo not given) | -18.2% (inactive) | – |
| CN(C)CCC(=O)[C@@]1(O)CC[C@H]2[C@H]3CC=C4C[C@@H](O)CC[C@]4(C)[C@H]3CC[C@]21C | – | 2510 nM (active) |
| C=CCN1CC[C@]23c4c5ccc(O)c4O[C@@H]2/C(=N/NC(=O)c2ccccc2)CC[C@@]3(O)[C@H]1C5 | -21.2% (inactive) | – |
| CN1C(=O)CCS(=O)(=O)[C@H]1c1ccc(Cl)cc1 | 2.23% (inactive) | – |
| N[C@H](CCl)C(=O)O | -11.2% (inactive) | – |
| CCCc1cc2c(n1Cc1cccc(Cl)c1)C(C)C1CN(C(=O)c3ccccc3)C(C)(C(=O)OC)C21 (stereo not given) | – | 5010 nM (active) |
| C[C@H](N[C@@H](C)CCc1ccccc1)[C@H](O)c1ccc(O)cc1 | -17.1% (inactive) | – |
| O=C(NCP(=O)(O)O)c1cccnc1 | 1.84% [at 11.4 µM] (inactive) | – |
| CCOC(=O)Cn1cc(C(=O)c2ccccc2F)c2ccccc21 | – | 7080 nM (active) |
| NC[C@H](O)c1cc(O)c(O)cc1F | -14.1% (inactive) | – |
| O=[N+]([O-])c1ccc2nc(N3CCNCC3)ccc2c1 | -10.6% (inactive) | – |
| c1ccc(CN2CCCC3(CCNCC3)C2)cc1 | inactive | – |
| COc1ccc(C[C@H]2c3cc(OC)c(OC)cc3CCN2C)cc1OC | -18.3% [at 25.6 µM] (inactive) | – |
| CCOc1ccc(C2C(C#N)=C(N)Oc3c2c(=O)oc2ccccc32)cc1 (stereo not given) | – | 22.4 nM (active) |
